An excerpt weighted towards active compounds, which were near 19% of everything screened.
TDP1 cell CPT = qHTS for Inhibitors of human tyrosyl-DNA phosphodiesterase 1 (TDP1): qHTS in cells in presence of CPT. chicken DT40 Tdp1-/-;hTDP1 cells + 20 nM CPT, ATP luminescence, 48 h. Potency, µM (doses to about 46.2 µM), without a hit: top-dose activity change, negative = growth inhibition, hits mostly inhibitors. hit rate 12% among 420,000. AID 686979, 2013; note: potency is the fitted concentration of half-maximal effect; nearly all actives have a fitted effect of over 55% in size
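Chicken DT40 Tdp1-/- cells stably complemented with human TDP1 were seeded at 400 cells/well in medium containing 20 nM camptothecin, exposed to pin-transferred compounds, and grown at 37 °C for at least 48 hr. Viability was read as ATP luminescence.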
IL1B secr inh = qHTS for Inhibitors of Inflammasome Signaling: IL-1-beta AlphaLISA Primary Screen. THP-1 LPS/ATP IL-1B secretion, AlphaLISA, 16 h; stronger effect = lower value. activity change, % at 57.5 µM. hit rate 4.7% among 360,000; in the data active = activity change below about -50%; inconclusive = mostly about -30% to -49%
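Secreted IL-1B measured by AlphaLISA bead assay after 16 h compound exposure of THP-1 cells; compounds (final up to 57.5 uM) added 1 h before LPS (250 ng/mL) and ATP (1.25 mM) stimulation; lower signal means less secretion.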
TDP1 cell noCPT = qHTS for Inhibitors of human tyrosyl-DNA phosphodiesterase 1 (TDP1): qHTS in cells in absence of CPT | DT40 Tdp1-/- hTDP1 cells, no CPT, ATP luminescence, 48 h | Potency, µM (doses to about 46.2 µM), without a hit: at the highest dose activity change, negative = growth inhibition, usual class: inhibitors | hit rate 15% among 420,000 | AID 686978, 2013; note: potency is the fitted concentration of half-maximal effect; nearly all actives have a fitted effect of over 55% in size
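Growth kinetics read by CellTiter-Glo luminescence after ≥48 hr at 37 °C. Cells: DT40 Tdp1-/- stably carrying human TDP1, 400 per well, compound exposure in the absence of CPT (DMSO vehicle).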
HT1080 IDH1KD tx = qHTS for induction of synthetic lethality in tumor cells producing 2HG: qHTS for the HT-1080-IDH1KD cell line; HT-1080 IDH1 knockdown viability, ATP luminescence, 48 h; Potency, µM (titrated, usually from 46.1 µM), for the others: at the top dose activity, negative = toxicity, actives largely listed as cytotoxic; hit rate 2% among 360,000;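 note: potency is the fitted concentration of half-maximal effect; 0% = DMSO wells and -100% = cell-free medium wells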
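IDH1KD HT-1080 cells, 750/well, RPMI + 5% FBS; compound pinned after 2 h settling; 48 h, 37 °C; CellTiter-Glo luminescence; % activity normalised to DMSO and no-cell wells; curves fitted, classed by r2 and efficacy.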
HT1080-NT tox = qHTS for induction of synthetic lethality in tumor cells producing 2HG: qHTS for the HT-1080-NT fibrosarcoma cell line; hit rate 1.6% among 360,000; Potency, µM (top dose mostly 46.1 µM), for inactives: top-dose activity, negative = less viability, actives largely listed as cytotoxic; HT-1080-NT fibrosarcoma viability, CellTiter-Glo ATP luminescence, 48 h;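 note: NT is the 2HG producing partner of a matched IDH1 knockdown line; potency is the fitted concentration of half-maximal effect; 0% = DMSO-treated cells and -100% = media-only wells without cells; nearly all actives have a fitted effect of over 55% in size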
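A 48-hour cytotoxicity screen used HT-1080-NT cells plated 2 hours before compound delivery. ATP-based CellTiter-Glo luminescence measured viability, normalized to DMSO and no-cell controls.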
Active calls of the source: *; ? = inconclusive; · = no result shown; [ ] = dose if it differs, or a comment. Unless noted, calls come from the whole dose curve; as a rule, active = well fitted curve in the direction sought with a large enough effect; inconclusive = small, poorly fitted or top-dose-only effect, or another doubt; inactive = no such curve, though single readings can be large; an effect the other way counts as inactive or inconclusive. Unless noted, % is set by controls: 0 for no effect and ±100 for the full control effect.

SMILES	TDP1 cell CPT	IL1B secr inh	TDP1 cell noCPT	HT1080 IDH1KD tx	HT1080-NT tox
CCC(=O)[C@@H](C)[C@@H](O)[C@H](C)C[C@@H](C)C1OC(=O)C[C@@]2(O)CC=C(C)C(O2)C(C)=CCCC[C@H](O[C@H]2C[C@@H](OC(N)=O)[C@H](O)[C@@H](C)O2)C=C[C@H](C)C[C@H]1C (some centres not stated)	0.46µM*	-21	0.52µM*	21µM*	12µM*
CC(C)CN1CC[C@@]2(CCCN(C(=O)c3ccncc3)C2)C1	14%	·	0%	·	·
C=CCc1cc(OC)c2c(c1)OCO2	-2%	11	0%	14%	6%
COc1cccc(CCNCc2cccc(C(F)(F)F)c2)c1	-1%	-136*	?	-16%	-21%
O=C(c1cccc(Cl)c1)C1CCCN(Cc2cccc3cnccc23)C1 (configuration not stated)	?	-16	21µM*	?	9.2µM*
COC(=O)C1=C(c2ccc(F)cc2F)C[C@@H]2CC[C@H]1N2C(=O)NCCOc1ccccc1	23µM*	-11	?	1%	-7%
Cc1ccc(N=C(/N=C(\N)N[N+](=O)[O-])Nc2ccc(C)cc2)cc1	?	-2	?	-13%	-9%
Cc1ccc(-n2nc3c(=O)n(CC(=O)Nc4ccccc4F)nc(C)c3c2C)c(C)c1	?	·	18µM*	·	·
C[C@H](CO)N1C[C@H](C)[C@@H](CN(C)Cc2ccc(Cl)c(Cl)c2)Oc2c(NC(=O)c3ccncc3)cccc2C1=O	21µM*	-5	?	0%	?
ClCCN(CCCl)c1ccc(-n2cnc3c(Cl)ncnc32)cc1	6.5µM*	-96*	6.5µM*	23µM*	?
Cn1c(NN=O)nc2ccccc21	?	121	?	4.6µM*	?
CCOC(=O)C1=C(c2ccccc2)N=c2s/c(=C\c3ccc(O)cc3)c(=O)n2C1c1cccs1 (configuration not stated)	12µM*	-78*	16µM*	?	?
Cc1cccc(OCCNc2ncccc2[N+](=O)[O-])c1	?	-6	?	11%	2%
CCOP1(=S)Oc2cc3c(cc2C(C(=O)OC)(C(F)(F)F)O1)OCO3 (configuration not stated)	13µM*	-5	?	4%	5%
CC(C)n1c(=O)c(C=Nc2cccc([N+](=O)[O-])c2)c(O)n(CCc2ccccc2)c1=O	-22%	-6	-4%	-11%	-9%
Cn1nc(-c2ccc(OCC(=O)N3CCN(Cc4ccccc4)CC3)cc2)c2ccccc2c1=O	13µM*	5	6.5µM*	-14%	-4%
O=C1NCN(c2ccccc2)C12CCN(C(c1cc3ccccc3o1)c1nnnn1-c1ccc3c(c1)OCCO3)CC2 (configuration not stated)	21µM*	-22	23µM*	-16%	-22%
COc1c(OP2(=S)OCC(C)(C)CO2)cnn(C2CCCCC2)c1=O	23µM*	-13	21µM*	-7%	-3%
COc1ccc(CN2CCCC(C(=O)c3ccc(Cl)cc3)C2)c(OC)c1 (configuration not stated)	?	-68*	18µM*	9.2µM*	?
COc1cc2c(cc1OC)CC[N+](C)=C2	-6%	22	6%	2%	1%
COc1ccc(Nc2nc(N)nc(CSc3nc4ccccc4s3)n2)cc1	15µM*	·	16µM*	·	·
CNC(C)[C@H](O)c1ccccc1 (some centres not stated)	-5%	·	-11%	·	·
Cn1sc(Cl)cc1=O	13%	·	-13%	·	·
O=C(COc1ccc(Cl)cc1)Nc1ccc(Cl)cc1C(=O)c1ccccc1	-6%	·	-9%	·	·
C=C1C([C@@]2(C)C(OC(C)=O)CC(=O)O[C@@](C)(COC(C)=O)C2CC(=O)OC)C(OC=O)C(OC(=O)C(OC(C)=O)C(C)CC)[C@]2(C)C(c3ccoc3)CC(=O)C12O (some centres not stated)	-4%	·	-10%	·	·
SMILES	TDP1 cell CPT	IL1B secr inh	TDP1 cell noCPT	HT1080 IDH1KD tx	HT1080-NT tox
O=[N+]([O-])c1ccc(C(c2ccc([N+](=O)[O-])cc2)c2ccc([N+](=O)[O-])cc2)cc1	7.3µM*	-7	12µM*	?	?
CCOC(=O)c1ccccc1C(=O)OCC	4%	21	0%	·	·
OC1/C(=C/c2ccccc2F)N2CCC1CC2 (configuration not stated)	4%	2	-5%	9%	13%
CC[C@]1(C(=O)OC)[C@H]2C(=O)N(Cc3ccccc3)C(=O)[C@H]2[C@H]2CN=C(SCc3ccc(C)cc3)N21	?	19	18µM*	2%	0%
COc1ccc(-c2nc3ccc(Br)cn3c2CC(=O)N2CCCC2)cc1OC	-20%	4	?	4%	18%
COc1ccc(-c2csc(Nc3ccc(S(N)(=O)=O)cc3)n2)cc1	?	?	?	18µM*	?
O=C(c1cccc(Cl)c1)C1CCCN(Cc2ccon2)C1 (configuration not stated)	?	8	?	-4%	2%
CC1CCCCN1C(=O)Cn1cc(C=C2C(=O)N(C)C(=O)N(C)C2=O)c2ccccc21 (configuration not stated)	3%	19	0%	-8%	1%
COc1ccc(CN2CCCC(C(=O)c3cccc(Cl)c3)C2)cc1 (configuration not stated)	?	-12	?	-1%	-1%
O=C(COc1ccc(Br)cc1)N1CCN(Cc2ccc3c(c2)OCO3)CC1	?	-60*	-13%	-14%	0%
COc1ccc(-c2[nH]ncc2CNC(C)Cc2ccsc2)c(F)c1 (configuration not stated)	?	-2	?	-1%	-4%
CN(C)S(=O)(=O)c1cccc(C(=O)N2CCC(C(=O)O)(c3ccccc3)CC2)c1	6%	-1	-4%	21%	18%
O=C(Nc1ccc(Cl)cc1)Nc1ccc(Cl)c(Cl)c1	4.6µM*	-87*	2.9µM*	?	?
CCOC(=O)Cc1csc(NC(=O)c2c(O)c3ccccc3n(CCC(C)C)c2=O)n1	4.1µM*	12	4.6µM*	3%	11%
O=[N+]([O-])c1ccc(N2CCOCC2)c2c1no[n+]2[O-]	0.18µM*	-105*	0.16µM*	5.2µM*	5.2µM*
O=C(NCCN1CCOCC1)c1ccc(Cl)nc1Cl	-8%	-9	-2%	-2%	-7%
CCCCNS(=O)(=O)c1ccc(OCC(=O)N2CCN(Cc3ccc4c(c3)OCO4)CC2)cc1	10µM*	-29	?	-1%	-8%

Screening data: PubChem BioAssay, National Center for Advancing Translational Sciences (NCATS)
